# From PubChem BioAssay
# A selection: hits, their analogues and other compounds. The true share with any hit is near 3.4%.
# TEAD-YAP inh: TEAD-YAP interaction inhibition, primary screen, TEAD-YAP interaction inhibitor project, luminescence, HEK-TIYL cells | TEAD-Gal4/YAP UAS-luciferase luminescence | inhibition, % at 9.12 µM | actives 1.4% (n = 640,000); in the data active = inhibition above about 32%
# FBW7 activator: FBW7 E3 ligase activators, primary screen, biochemical, AlphaScreen, human | F-box/WD repeat-containing protein 7 (Homo sapiens), Q969H0 | AlphaScreen FBW7–phospho-cyclin E peptide binding, activator screen | normalized activity (activation), % at 26.1 µM | actives 0.13% (n = 650,000) | AID 1259310, 2017; in the data active = normalized activity above about 1.9%;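 note: purified mutant Fbw7 with reduced substrate affinity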
# GPR151 activ: activators of human GPR151, primary screen, cell-based, PathHunter beta-arrestin, luminescence; G-protein coupled receptor 151 (Homo sapiens), Q8TDV0; PathHunter beta-arrestin GPR151 cells; activation, % at 11.2 µM; actives 1% (n = 650,000); AID 1508602, 2020; in the data active = activation above about 4.9%
# Target sequence (Q8TDV0 whole entry, looked up): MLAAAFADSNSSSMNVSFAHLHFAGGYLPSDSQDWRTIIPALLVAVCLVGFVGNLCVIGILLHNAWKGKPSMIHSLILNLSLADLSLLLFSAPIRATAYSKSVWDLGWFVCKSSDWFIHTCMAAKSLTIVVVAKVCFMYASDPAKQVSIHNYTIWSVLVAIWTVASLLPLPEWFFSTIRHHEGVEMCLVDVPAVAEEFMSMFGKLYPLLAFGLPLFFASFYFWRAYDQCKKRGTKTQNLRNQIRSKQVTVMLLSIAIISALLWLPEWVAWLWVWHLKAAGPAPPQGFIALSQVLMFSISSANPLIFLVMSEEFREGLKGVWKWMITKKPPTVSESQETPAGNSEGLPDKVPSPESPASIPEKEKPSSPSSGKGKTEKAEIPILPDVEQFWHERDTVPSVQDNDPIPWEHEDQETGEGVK
# MITF inh: MITF inhibitors, primary screen, biochemical, AlphaScreen, human; Microphthalmia-associated transcription factor (Homo sapiens), O75030; AlphaScreen MITF homodimerization, bead proximity signal; inhibition, % at 2.6 µM; actives 0.91% (n = 650,000); AID 1259374, 2018; in the data active = inhibition above about 50%
# Numbers stand for hits; i = inactive.
SMILES,TEAD-YAP inh,FBW7 activator,GPR151 activ,MITF inh
COc1ccccc1NC(=S)N/N=C/c1ccc2c(c1)OCCO2,60.6,i,i,i
CCOc1cc(/C=N/n2cnnc2)cc(I)c1O,i,i,i,65
CN(C)c1ccc(-c2ccc(OC3CCN(CCc4ccccn4)CC3)cc2)cn1,53,i,i,i
C/C(=N/NC(=O)c1ccc(O)cc1)c1cccs1,i,i,i,i
CC(C)n1c(Nc2ccncc2)nc2c(Nc3ccc(Oc4ccccc4)cc3)ncnc21,45,i,i,i
Cc1ccc(-c2cnn3c(N4CCC(O)CC4)ccnc23)cc1C,i,i,i,i
Nc1nccc(-c2ccc3nc(C4COc5ccc(C(=O)NCc6ccccc6)cc5C4)[nH]c3c2)n1 (stereo unspecified),i,i,i,i
CCOC(=O)c1c(NC(=O)c2cc([N+](=O)[O-])nn2Cc2ccccc2)sc2c1CCC(CC)C2 (stereo unspecified),i,i,i,i
COc1ccccc1CNC(=O)CCCOc1ccc(C(C)=O)cc1,i,i,i,i
CCc1nc2ccc(Nc3nccc(-c4cncc(N5CCOCC5)c4)n3)cc2o1,34,i,i,i
COc1ccc(/C=C2\C(=O)N(c3ccccc3)C3=C2C(c2ccc(Br)cc2)N(c2ccccc2)C3=O)cc1 (stereo unspecified),i,i,i,i
O=C1C(Nc2ccc(O)cc2)=C/C(=N/S(=O)(=O)c2cccs2)c2ccccc21,97,i,i,i
COc1ccc(C(=O)CN2Cc3ccccc3C2=N)cc1OC,i,i,i,i
Cc1ccc(-n2c(N)c(C(=O)O)c3nc4ccccc4nc32)cc1C,i,i,i,i
O=C1CSc2ccc(C(=O)N3CCN(c4cccc(C(F)(F)F)c4)CC3)cc2N1,52,i,i,i
Oc1ccc(-c2cn3c(n2)SCC3)cc1O,i,i,i,65
CCc1cccc2c1N=C/C2=C\c1c(O)n(Cc2ccco2)c(=O)[nH]c1=O,i,i,i,58
COc1ccc(Oc2ncnc3c2cnn3-c2ccccc2)cc1,i,i,i,i
O=C(C1CCCO1)N1CCC2(CC1)CC2C(=O)N1CCN(C/C=C/c2ccccc2)CC1 (stereo unspecified),i,i,i,i
Cc1cccc(CNC(=O)C2CC23CCN(C(=O)c2cc(-c4ccccc4)no2)CC3)n1 (stereo unspecified),i,i,i,i
COc1ccc(CNC(=O)c2cc3c(C)nc4ccccc4c3o2)c(OC)c1,34,i,i,i
COc1ccc(OC)c(/C=C2/C(=O)ON=C2C)c1,i,i,i,i
CS(=O)(=O)Nc1cccc(-c2cnn3c(N4CCOCC4)ccnc23)c1,i,2.0,i,i
Nc1nc(Nc2ccc(N3CCOCC3)cc2)cc(Nc2ccncn2)n1,i,i,i,i
Cc1ccc(CNC(=O)CN(c2cc(C(F)(F)F)ccc2Cl)S(C)(=O)=O)cc1,i,i,i,i
SMILES,TEAD-YAP inh,FBW7 activator,GPR151 activ,MITF inh
CCOc1ccc(OC)cc1/C=N/NS(=O)(=O)c1ccc(Cl)cc1,65,i,i,i
Cc1ncc(CO)c(/C=N/Nc2ccc(C(F)(F)F)cc2[N+](=O)[O-])c1O,i,i,i,i
CCOC(=O)N1CCN(c2cc(Nc3ccc(OC)cc3)c3c4c(onc24)-c2ccccc2C3=O)CC1,i,i,i,i
N#Cc1cc(-c2ccnc(Nc3cccc(CN4CCCCC4)c3)n2)cc(N2CCOCC2)c1,85.8,i,i,i
COc1ccc(C2CC(C(F)(F)F)n3nc(C(=O)Nc4ccc(OC)c(Cl)c4)cc3N2)cc1 (stereo unspecified),i,i,i,i
O=C(c1cc2c(ccc3ccccc32)oc1=O)N1CCCC1,i,3.2,i,i
COc1cc(OC)c2c(c1)C1C=CCC1C(c1ccc(C(=O)O)cc1)N2 (stereo unspecified),i,i,i,73
COCC1CCCCN1C(=O)c1cc(COc2ccc3ncccc3c2)on1 (stereo unspecified),41.5,i,i,i
COC(=O)C1=NN(C(=O)Cc2ccccc2)C(O)(C(C)(C)C)C1 (stereo unspecified),i,2.0,i,i
NC(=O)CCC(NC(=O)NC1CCCCC1)C(=O)O (stereo unspecified),i,2.1,i,i
O=C(N/N=C/c1ccc(O)c(O)c1O)C1COc2ccccc2O1 (stereo unspecified),i,i,i,55
CC(C)[C@H](O)C(=O)N1CCN(c2ccc3[nH]ncc3c2)CC1,i,i,i,i
c1ccc2c(c1)Nc1ccccc1C2NNC1c2ccccc2Nc2ccccc21,69.0,i,i,i
Cc1nc2ccccn2c1-c1csc(Nc2ccc(S(N)(=O)=O)cc2)n1,i,i,i,i
Cn1cc(-c2ccc3cnc(Nc4ccc(-n5cnc(-c6ccc(=O)[nH]c6)n5)cc4)nc3c2)cn1,39.8,i,i,i
Cc1nc2c(nnn2Cc2ccccc2)c(=O)n1C,i,i,i,i
Nc1ccc2sc3ccccc3c(=O)c2c1,i,2.1,i,i
C=CCNc1cc(-c2ccccc2)nc(-c2ccccn2)n1,88,i,i,i
